697 NFkB inh: inhibitors of the PMA/ionomycin-induced NF-kB reporter in 697 B cells. actives 0.33% (n = 330,000). 697 B-cell NF-kB luciferase reporter, 16 h. inhibition, % at 4 µM; in the data active = inhibition above about 35%
Mdm2-MdmX inh: inhibitors of human Mdm2/MdmX interaction. SaOS-2 split-luciferase Mdm2/MdmX complementation, luminescence. inhibition, % at 8 µM. actives 3% (n = 330,000);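 active = inhibition of at least 50% at 8 µM in the primary screen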
Gli-Sufu antag: blocks Gli-Sufu signaling in a luciferase reporter; Sufu-KO-LIGHT fibroblasts, Gli luciferase reporter luminescence; inhibition, % at 5 µM; actives 0.74% (n = 340,000); AID 588413;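 active = inhibition above about 55%, limit read from the data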
Jurkat NFkB inh: lowers PMA/ionomycin-induced NF-kB signal in Jurkat cells | PMA/ionomycin-induced NF-kB luciferase reporter, luminescence | inhibition, % at 4 µM | actives 0.53% (n = 330,000) | AID 435003; in the data active = inhibition above about 50%
Beta apoptosis: beta cell apoptosis inhibition. INS-1E cytokine-induced death, ATP luminescence, 48 h; percent of positive-control rescue, neutral wells zero. protection from apoptosis, % (concentration not given with the values). actives 0.8% (n = 300,000). AID 435005;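 active = Every replicate reaches about 75%, or at least half do and their mean reaches it too, limit read from the data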;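 also: higher means more ATP so stronger rescue from cytokine killing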
Mdm2 MdmX conf: human Mdm2/MdmX binding inhibition, confirmed; shares compounds with Mdm2-MdmX inh; actives 55% (n = 10,000); luminescent assay; inhibition, % at 8 µM; in the data active = inhibition above about 40%
Full FLuc ctr: counter-screen for Mdm2/MdmX inhibitors: full-length luciferase; shares compounds with Mdm2-MdmX inh; SaOS-2 full-length luciferase counterscreen, luminescence; inhibition, % at 8 µM; actives 77% (n = 6,200); AID 504607;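 active = mean inhibition at 8 µM reaching about 37%, which flags the compound as non-specific, limit read from the data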;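 also: p53-null SaOS-2 cells with luciferase driven by a doxycycline-inducible promoter; compound on cells about two nights before reading with doxycycline added after day one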
Numbers stand for hits. Sampled rows, rich in hits. Any-hit rate of the full collection: about 4%.

How did CCCCN(C(=O)C1CC1)C1CCS(=O)(=O)C1 (centres undefined) do in these assays?
697 NFkB inh: inactive; Mdm2-MdmX inh: inactive; Gli-Sufu antag: inactive; Jurkat NFkB inh: inactive; Beta apoptosis: inactive

What do the screens show for `Cc1ccc(Nc2nc(N)nc(CCl)n2)cc1`?
697 NFkB inh: inactive; Mdm2-MdmX inh: 83; Gli-Sufu antag: inactive; Jurkat NFkB inh: inactive; Beta apoptosis: inactive; Mdm2 MdmX conf: 79; Full FLuc ctr: 59

What do the screens show for `Cc1cc2nccnc2cc1C`?
Gli-Sufu antag: inactive

How did O=C(O)C1CCCN1S(=O)(=O)c1cccc2nsnc12 (centres undefined) do in these assays?
697 NFkB inh: inactive; Mdm2-MdmX inh: inactive; Gli-Sufu antag: inactive; Jurkat NFkB inh: inactive; Beta apoptosis: inactive

What do the screens show for `O=C(Nc1ccc(Cl)c(C(F)(F)F)c1)c1ccncc1`?
697 NFkB inh: inactive; Mdm2-MdmX inh: inactive; Gli-Sufu antag: inactive; Jurkat NFkB inh: inactive; Beta apoptosis: inactive

How did CCNC(=S)N/N=C/c1ccc(C(=O)O)cc1 do in these assays?
697 NFkB inh: inactive; Mdm2-MdmX inh: inactive; Gli-Sufu antag: inactive; Jurkat NFkB inh: inactive; Beta apoptosis: inactive

Results for O=C(Cn1c2ccc(F)cc2c2nc3n(c(=O)c21)CCS3)NCC1CCCO1 (centres undefined) ?
697 NFkB inh: inactive; Mdm2-MdmX inh: inactive; Gli-Sufu antag: inactive; Jurkat NFkB inh: inactive; Beta apoptosis: inactive

How did O=C(NC(Cc1c[nH]c2ccccc12)C(=O)O)c1cccs1 (centres undefined) do in these assays?
697 NFkB inh: inactive; Mdm2-MdmX inh: inactive; Gli-Sufu antag: inactive; Jurkat NFkB inh: inactive; Beta apoptosis: inactive

How did Cc1ccc(/C=C2\SC(=S)N(CC(=O)Nc3cccnc3)C2=O)cc1 do in these assays?
697 NFkB inh: inactive; Mdm2-MdmX inh: inactive; Gli-Sufu antag: inactive; Jurkat NFkB inh: inactive; Beta apoptosis: inactive

How did Cc1ccc(Nc2nc(-c3cccnc3)nc3ccccc23)cc1 do in these assays?
697 NFkB inh: inactive; Mdm2-MdmX inh: 63; Gli-Sufu antag: inactive; Jurkat NFkB inh: inactive; Mdm2 MdmX conf: 57; Full FLuc ctr: 57

How did CC1(C)Cc2c(ccc3ccccc23)C(=O)N1 do in these assays?
697 NFkB inh: inactive; Mdm2-MdmX inh: 52.1; Gli-Sufu antag: inactive; Jurkat NFkB inh: inactive; Mdm2 MdmX conf: 54.1; Full FLuc ctr: 54.8

Results for Clc1ccc(-c2nnc(Sc3nc4ccccc4o3)c3ccccc23)cc1 ?
697 NFkB inh: inactive; Mdm2-MdmX inh: 61; Gli-Sufu antag: inactive; Jurkat NFkB inh: inactive; Beta apoptosis: inactive; Mdm2 MdmX conf: inactive

How did N#CCCN(C(=O)CCl)c1cccc(Cl)c1 do in these assays?
697 NFkB inh: inactive; Mdm2-MdmX inh: 100.3; Gli-Sufu antag: inactive; Jurkat NFkB inh: inactive; Beta apoptosis: inactive; Mdm2 MdmX conf: 91.7; Full FLuc ctr: 53.8

Results for Cc1cc(=O)[nH]c2cc(O)ccc12 ?
697 NFkB inh: inactive; Mdm2-MdmX inh: inactive; Gli-Sufu antag: inactive; Jurkat NFkB inh: inactive; Beta apoptosis: inactive

How did CCc1ccc(-c2cc(C(F)(F)F)n3nc(C(=O)Nc4cnn(Cc5ccc(C)cc5)c4)cc3n2)s1 do in these assays?
697 NFkB inh: inactive; Mdm2-MdmX inh: 51; Gli-Sufu antag: inactive; Jurkat NFkB inh: inactive; Beta apoptosis: 76; Mdm2 MdmX conf: inactive

How did Cc1ccccc1OCC(=O)Nc1ccccc1N1CCOCC1 do in these assays?
697 NFkB inh: inactive; Mdm2-MdmX inh: 50; Gli-Sufu antag: inactive; Jurkat NFkB inh: inactive; Beta apoptosis: inactive; Mdm2 MdmX conf: inactive

What do the screens show for `CCN(CC)C1CCN(C(=O)c2ccc(OC3CCN(CCc4ccccc4)CC3)cc2)C1` (centres undefined)?
697 NFkB inh: inactive; Mdm2-MdmX inh: 56; Gli-Sufu antag: inactive; Jurkat NFkB inh: inactive; Beta apoptosis: inactive; Mdm2 MdmX conf: 44; Full FLuc ctr: 74

What do the screens show for `Cc1ccc(-c2nnc(Sc3nc4ccccc4o3)c3ccccc23)cc1`?
697 NFkB inh: inactive; Mdm2-MdmX inh: 53; Gli-Sufu antag: inactive; Jurkat NFkB inh: inactive; Beta apoptosis: inactive; Mdm2 MdmX conf: inactive

Results for COc1ccc(Sc2ccc(-c3nc4cnccn4c3NC3CCCCC3)cc2OC)cc1 ?
697 NFkB inh: inactive; Mdm2-MdmX inh: 85; Gli-Sufu antag: inactive; Jurkat NFkB inh: inactive; Beta apoptosis: inactive; Mdm2 MdmX conf: inactive

What do the screens show for `C/C(=N\Nc1cccc2cccnc12)c1ccccc1O`?
697 NFkB inh: inactive; Mdm2-MdmX inh: inactive; Gli-Sufu antag: inactive; Jurkat NFkB inh: inactive; Beta apoptosis: inactive

How did Cc1ccc2nc(NC(=O)CCCc3nc4ccccc4s3)sc2c1 do in these assays?
697 NFkB inh: inactive; Mdm2-MdmX inh: inactive; Gli-Sufu antag: inactive; Jurkat NFkB inh: inactive; Beta apoptosis: inactive

Results for COc1cc2cc(CN(CCc3ccccc3C)C(=S)NCCCN(C)C)c(=O)[nH]c2cc1OC ?
697 NFkB inh: inactive; Mdm2-MdmX inh: 55; Gli-Sufu antag: inactive; Jurkat NFkB inh: inactive; Beta apoptosis: inactive; Mdm2 MdmX conf: inactive

Results for O=C(NCCCN1CCOCC1)c1ccc(Cl)c([N+](=O)[O-])c1 ?
697 NFkB inh: inactive; Mdm2-MdmX inh: inactive; Gli-Sufu antag: inactive; Jurkat NFkB inh: inactive; Beta apoptosis: inactive

Results for CCSc1nc(-c2ccc(OC)cc2)cc(-c2ccccc2)c1C#N ?
697 NFkB inh: inactive; Mdm2-MdmX inh: inactive; Gli-Sufu antag: inactive; Jurkat NFkB inh: inactive; Beta apoptosis: inactive

What do the screens show for `Cc1c(CCOC(=O)C2C3CC4CC(C3)CC2C4)sc[n+]1CC(=O)c1ccc(Br)cc1` (centres undefined)?
697 NFkB inh: inactive; Mdm2-MdmX inh: 67; Gli-Sufu antag: inactive; Jurkat NFkB inh: inactive; Beta apoptosis: inactive; Mdm2 MdmX conf: inactive

What do the screens show for `COc1ccccc1N1CCN(C(=O)c2cc3c(C)nc4ccccc4c3o2)CC1`?
697 NFkB inh: inactive; Mdm2-MdmX inh: 54; Gli-Sufu antag: inactive; Jurkat NFkB inh: inactive; Beta apoptosis: inactive; Mdm2 MdmX conf: inactive

How did O=C1CSC(=Nc2ccc(Cl)cc2)N1Cc1cccnc1 do in these assays?
697 NFkB inh: inactive; Mdm2-MdmX inh: inactive; Gli-Sufu antag: inactive; Jurkat NFkB inh: inactive; Beta apoptosis: inactive

Results for [O-][n+]1c2ccccc2cc2ccccc21 ?
697 NFkB inh: inactive; Mdm2-MdmX inh: inactive; Gli-Sufu antag: inactive; Jurkat NFkB inh: inactive; Beta apoptosis: inactive

Compound activity deposited in PubChem BioAssay by several laboratories.
